Measurements: the supplement of paper PMC8728848
The sample as a whole holds a higher share of the strongest signals than the screen did.

Legend:
Experiment in all cases: glycan array binding signal (z-score within array); higher = stronger binding
Conditions in all cases: glycan notation: IUPAC condensed, linker removed
[1] = target: Gal(b1-4)GlcNAc(b1-3)[GlcNAc(b1-6)]Gal(b1-4)GlcNAc
How it was run: (§1)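 Glycan array data were curated from 3228 arrays in the Consortium for Functional Glycomics database and kept only where the protein sequence was available. Glycan names were converted to IUPAC-condensed notation, and columns mapping to the same glycan were averaged. The binding signal is a within-array Z-score, averaged across arrays of the same protein sequence at different concentrations or buffers and across linkers. Negative Z-scores can be read as non-binding.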

Gal(b1-6)Gal = target: Gal(b1-6)Gal
How it was run: as §1

Gal3S6S(b1-4)GlcNAc = target: Gal3S6S(b1-4)GlcNAc
How it was run: as §1

Gal6S(b1-4)GlcNAc = target: Gal6S(b1-4)GlcNAc
How it was run: as §1

[2] = target: GalNAc(b1-4)GlcNAc(b1-3)GalNAc(b1-4)GlcNAc
How it was run: as §1

[3] = target: GalNAc3S(b1-4)[Fuc(a1-3)]GlcNAc
How it was run: as §1

[4] = target: GlcNAc(a1-3)Gal(b1-4)GlcNAc
How it was run: as §1

[5] = target: GlcNAc(a1-4)Gal(b1-4)GlcNAc(b1-3)Gal(b1-4)GlcNAc(b1-3)Gal(b1-4)GlcNAc
How it was run: as §1

[6] = target: GlcNAc(b1-2)[GlcNAc(b1-4)]Man(a1-3)[GlcNAc(b1-2)Man(a1-6)]Man(b1-4)GlcNAc(b1-4)GlcNAc
How it was run: as §1

[7] = target: GlcNAc(b1-3)Gal(b1-4)GlcNAc(b1-3)Gal(b1-4)GlcNAc(b1-2)[GlcNAc(b1-3)Gal(b1-4)GlcNAc(b1-3)Gal(b1-4)GlcNAc(b1-6)]Man(a1-6)[GlcNAc(b1-3)Gal(b1-4)GlcNAc(b1-3)Gal(b1-4)GlcNAc(b1-2)Man(a1-3)]Man(b1-4)GlcNAc(b1-4)[Fuc(a1-6)]GlcNAc
How it was run: as §1

[8] = target: GlcNAc(b1-3)Gal(b1-4)GlcNAc(b1-3)Gal(b1-4)GlcNAc(b1-3)Gal(b1-4)GlcNAc(b1-2)[GlcNAc(b1-3)Gal(b1-4)GlcNAc(b1-3)Gal(b1-4)GlcNAc(b1-3)Gal(b1-4)GlcNAc(b1-6)]Man(a1-6)[GlcNAc(b1-3)Gal(b1-4)GlcNAc(b1-3)Gal(b1-4)GlcNAc(b1-3)Gal(b1-4)GlcNAc(b1-2)Man(a1-3)]Man(b1-4)GlcNAc(b1-4)[Fuc(a1-6)]GlcNAc
How it was run: as §1

GlcNAc(b1-3)Man = target: GlcNAc(b1-3)Man
How it was run: as §1

[9] = target: GlcNAc(b1-3)[GlcNAc(b1-4)][GlcNAc(b1-6)]GlcNAc
How it was run: as §1

[10] = target: GlcNAc(b1-4)GlcNAc(b1-4)GlcNAc(b1-4)GlcNAc(b1-4)GlcNAc(b1-4)GlcNAc
How it was run: as §1

Kdn(a2-3)Gal(b1-4)Glc = target: Kdn(a2-3)Gal(b1-4)Glc
How it was run: as §1

Kdn(a2-6)Gal(b1-4)GlcNAc = target: Kdn(a2-6)Gal(b1-4)GlcNAc
How it was run: as §1

[11] = target: Man(a1-3)[Man(a1-6)]Man(a1-6)[Man(a1-2)Man(a1-3)]Man(b1-4)GlcNAc(b1-4)GlcNAc
How it was run: as §1

[12] = target: Man(a1-3)[Man(a1-6)]Man(a1-6)[Man(a1-3)]Man
How it was run: as §1

[13] = target: Man(a1-3)[Man(a1-6)]Man(a1-6)[Man(a1-3)]Man(b1-4)GlcNAc(b1-4)GlcNAc
How it was run: as §1

[14] = target: Man(a1-3)[Man(a1-6)]Man(b1-4)GlcNAc(b1-4)[Fuc(a1-6)]GlcNAc
How it was run: as §1

Man(a1-6)Man = target: Man(a1-6)Man
How it was run: as §1

[15] = target: Neu5Ac(a2-3)Gal(b1-3)GlcNAc(b1-2)Man(a1-3)[Neu5Ac(a2-3)Gal(b1-3)GlcNAc(b1-2)Man(a1-6)]Man(b1-4)GlcNAc(b1-4)GlcNAc
How it was run: as §1

[16] = target: Neu5Ac(a2-3)Gal(b1-3)GlcNAc(b1-6)GalNAc
How it was run: as §1

[17] = target: Neu5Ac(a2-3)[Neu5Ac(a2-6)]GalNAc
How it was run: as §1

[18] = target: Neu5Ac(a2-6)Gal(b1-4)GlcNAc(b1-2)Man(a1-3)[Gal(b1-4)GlcNAc(b1-2)Man(a1-6)]Man(b1-4)GlcNAc(b1-4)GlcNAc
How it was run: as §1

[19] = target: Neu5Ac(a2-6)Gal(b1-4)GlcNAc(b1-2)Man(a1-3)[Man(a1-6)]Man(b1-4)GlcNAc(b1-4)GlcNAc
How it was run: as §1

[20] = target: Neu5Ac(a2-8)Neu5Ac(a2-3)Gal(b1-4)Glc
How it was run: as §1

[21] = target: Neu5Ac(a2-8)Neu5Ac(a2-8)Neu5Ac(a2-3)[GalNAc(b1-4)]Gal(b1-4)Glc
How it was run: as §1

[22] = target: Neu5Gc(a2-3)Gal(b1-3)GlcNAc
How it was run: as §1

B1: PfulAvr4 (Pseudocercospora fuligena) (protein)
chain: HHHHHHDYKDDDDKTYVQDKTPAFVCPAADIKTTKCLGPKDCLYPSPKTCNGYIQCSPADDSYLTGIIHEMPCPSGLLWNDNKKWCDWPENTTCGLVKSAGATEVDATKQGPTPGKYHG
- glycan array binding signal (z-score) [1]: 1.21
- glycan array binding signal (z-score) (Gal(b1-6)Gal): -0.156
- glycan array binding signal (z-score) (Gal3S6S(b1-4)GlcNAc): 0.034
- glycan array binding signal (z-score) (Gal6S(b1-4)GlcNAc): -0.128
- glycan array binding signal (z-score) [2]: -0.127
- glycan array binding signal (z-score) [3]: -0.134
- glycan array binding signal (z-score) [4]: -0.093
- glycan array binding signal (z-score) [5]: -0.059
- glycan array binding signal (z-score) [6]: -0.053
- glycan array binding signal (z-score) [7]: -0.049
- glycan array binding signal (z-score) [8]: -0.07
- glycan array binding signal (z-score) (GlcNAc(b1-3)Man): 0.804
- glycan array binding signal (z-score) [9]: -0.124
- glycan array binding signal (z-score) [10]: 23.3
- glycan array binding signal (z-score) (Kdn(a2-3)Gal(b1-4)Glc): 0.189
- glycan array binding signal (z-score) (Kdn(a2-6)Gal(b1-4)GlcNAc): 0.004
- glycan array binding signal (z-score) [11]: 0.011
- glycan array binding signal (z-score) [12]: -0.076
- glycan array binding signal (z-score) [13]: -0.097
- glycan array binding signal (z-score) [14]: -0.095
- glycan array binding signal (z-score) (Man(a1-6)Man): -0.118
- glycan array binding signal (z-score) [15]: 1.27
- glycan array binding signal (z-score) [16]: -0.082
- glycan array binding signal (z-score) [17]: -0.131
- glycan array binding signal (z-score) [18]: 3.32
- glycan array binding signal (z-score) [19]: -0.088
- glycan array binding signal (z-score) [20]: -0.074
- glycan array binding signal (z-score) [21]: -0.132
- glycan array binding signal (z-score) [22]: -0.161
